Reference: PubChem BioAssay (EPA / NIEHS)
Inconclusive results are not listed. Activity calls are given as the source filed them. Rule for the calls: active = hit-call score of the fitted dose curve at least 0.9, where 1 is the maximum; inconclusive = response in the unintended direction; inactive = score below 0.9.

Experiments:
[1] = target: human MAP Kinase-Activated Protein Kinase 2 (MAPKAPK2), MAPKAPK2 (gene 9261) (UniProt P49137); experiment: NVS_ENZ_hMAPKAPK2: NovaScreen (NVS) Enzymatic Assay for human MAP Kinase-Activated Protein Kinase 2 (MAPKAPK2) (AID 2283178)
Description: NVS_ENZ_hMAPKAPK2 is a biochemical, single-readout assay that uses extracted gene-proteins in a cell-free assay. Measurements were taken 1 hour after chemical dosing in a 384-well plate.NVS_ENZ_hMAPKAPK2 is one of one assay component(s) measured or calculated from the NVS_ENZ_hMAPKAPK2 assay. It is designed to make measurements of enzyme activity, a form of enzyme reporter, as detected with fluorescence intensity signals by Fluorescence and electrophoretic mobility shift technology.Data from the assay component NVS_ENZ_hMAPKAPK2 was analyzed into 1 assay endpoint. This assay endpoint, NVS_ENZ_hMAPKAPK2, was analyzed in the positive analysis fitting direction relative to DMSO as the negative control and baseline of activity. Using a type of enzyme reporter, loss-of-signal activity can be used to understand changes in the enzymatic activity as they relate to the gene MAPKAPK2. Furthermore, this assay endpoint can be referred to as a primary readout, because this assay has produced multiple assay endpoints where this one serves a enzymatic activity function. To generalize the intended target to other relatable targets, this assay endpoint is annotated to the kinase intended target family, where the subfamily is serine/threonine kinase. […]

[2] = target: human Matrix Metalloproteinase-2 (MMP2), MMP2 (gene 4313) (UniProt P08253); experiment: NVS_ENZ_hMMP2: NovaScreen (NVS) Enzymatic Assay for human Matrix Metalloproteinase-2 (MMP2) (AID 2283184)
In short: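 Compounds first screened in duplicate at a single 25 uM, with actives followed up in concentration series. Recombinant human MMP2 cleaves a fluorogenic substrate; fluorescence taken at 1 h, inhibition fitted relative to DMSO.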

[3] = target: sheep Cyclooxygenase-2 (Cox2), PTGS2 (gene 443460) (UniProt P79208); experiment: NVS_ENZ_oCOX2: NovaScreen (NVS) Enzymatic Assay for sheep Cyclooxygenase-2 (Cox2) (AID 2283231)
In short: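 Enzyme from ovine placenta, cell-free; colorimetric absorbance read 0.66 hour after dosing, loss of signal vs DMSO. Screened in duplicate at 25 uM, then concentration-response up to 50 uM.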

[4] = target: human Vascular Endothelial Growth Factor Receptor 1 (VEGFR1), FLT1 (gene 2321) (UniProt P17948); experiment: NVS_ENZ_hVEGFR1: NovaScreen (NVS) Enzymatic Assay for human Vascular Endothelial Growth Factor Receptor 1 (VEGFR1) (AID 2283226)
In short: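 Kinase activity of recombinant human VEGFR1 was read by fluorescence after electrophoretic separation of product from substrate, 1 h post-dosing; initial duplicate single-point testing at 25 uM, followed by concentration-series follow-up, with DMSO as baseline.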

[5] = target: rat Constitutive Nitric Oxide Synthase (CNOS), Nos1 (gene 24598) (UniProt P29476); experiment: NVS_ENZ_rCNOS: NovaScreen (NVS) Enzymatic Assay for rat Constitutive Nitric Oxide Synthase (CNOS) (AID 2283236)
In short: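 Single 25 uM duplicate screen, then concentration series to 50 uM for chemicals meeting threshold. Rat brain membrane-derived CNOS activity detected radiometrically by filtration and scintillation counting, 1 h after compound addition; DMSO as baseline.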

[6] = target: guinea pig Leukotriene D4 Receptor (LTD4), CYSLTR1 (gene 100135514) (UniProt Q2NNR5); experiment: NVS_GPCR_gLTD4: NovaScreen (NVS) G Protein-Coupled Receptor Assay for guinea pig Leukotriene D4 Receptor (LTD4) (AID 2283248)
In short: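 Guinea pig lung membrane preparation; bound radioligand measured by filter scintillation after 1 h, loss of signal versus DMSO marking displacement. Compounds tested at 25 uM in duplicate, hits retested to max 50 uM.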

Sequence of sheep Cyclooxygenase-2 (Cox2), PTGS2 (gene 443460) (P79208 whole entry, looked up): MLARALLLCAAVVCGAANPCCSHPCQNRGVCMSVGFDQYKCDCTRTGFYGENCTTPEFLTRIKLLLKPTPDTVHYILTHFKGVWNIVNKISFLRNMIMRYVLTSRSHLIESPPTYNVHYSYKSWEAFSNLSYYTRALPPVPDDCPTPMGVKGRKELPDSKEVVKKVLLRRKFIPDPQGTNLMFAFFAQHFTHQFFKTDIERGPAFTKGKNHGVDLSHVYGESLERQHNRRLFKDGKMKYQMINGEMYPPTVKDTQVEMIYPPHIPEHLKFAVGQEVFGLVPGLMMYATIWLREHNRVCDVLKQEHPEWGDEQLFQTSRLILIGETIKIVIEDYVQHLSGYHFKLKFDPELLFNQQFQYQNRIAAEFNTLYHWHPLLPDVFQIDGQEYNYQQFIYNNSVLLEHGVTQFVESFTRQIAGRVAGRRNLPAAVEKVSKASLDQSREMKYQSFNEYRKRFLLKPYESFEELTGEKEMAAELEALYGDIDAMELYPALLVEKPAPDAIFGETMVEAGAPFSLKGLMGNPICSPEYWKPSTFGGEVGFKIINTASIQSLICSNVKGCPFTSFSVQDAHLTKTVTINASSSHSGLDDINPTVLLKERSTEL
Sequence of human MAP Kinase-Activated Protein Kinase 2 (MAPKAPK2), MAPKAPK2 (gene 9261) (P49137 whole entry, looked up): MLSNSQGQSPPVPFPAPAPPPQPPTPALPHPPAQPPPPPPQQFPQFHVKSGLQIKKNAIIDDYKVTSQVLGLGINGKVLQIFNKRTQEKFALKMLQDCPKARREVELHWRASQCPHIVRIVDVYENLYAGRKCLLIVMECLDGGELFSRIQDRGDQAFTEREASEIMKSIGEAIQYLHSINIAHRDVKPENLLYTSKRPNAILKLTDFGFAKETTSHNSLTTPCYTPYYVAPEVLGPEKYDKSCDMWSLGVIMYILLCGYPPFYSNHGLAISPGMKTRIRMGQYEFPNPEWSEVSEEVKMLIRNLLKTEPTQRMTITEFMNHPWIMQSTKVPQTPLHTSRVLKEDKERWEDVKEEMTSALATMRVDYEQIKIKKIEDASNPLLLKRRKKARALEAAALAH
Sequence of guinea pig Leukotriene D4 Receptor (LTD4), CYSLTR1 (gene 100135514) (Q2NNR5 whole entry, looked up): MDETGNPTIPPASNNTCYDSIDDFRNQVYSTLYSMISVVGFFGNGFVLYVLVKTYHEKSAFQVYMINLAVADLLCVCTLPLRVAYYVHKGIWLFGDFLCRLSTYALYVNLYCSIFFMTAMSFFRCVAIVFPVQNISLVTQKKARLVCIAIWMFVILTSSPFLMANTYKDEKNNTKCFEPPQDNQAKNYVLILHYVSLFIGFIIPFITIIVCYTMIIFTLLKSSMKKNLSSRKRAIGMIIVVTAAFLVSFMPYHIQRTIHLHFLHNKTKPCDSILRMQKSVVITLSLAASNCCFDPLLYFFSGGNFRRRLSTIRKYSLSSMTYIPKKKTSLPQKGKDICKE
Sequence of rat Constitutive Nitric Oxide Synthase (CNOS), Nos1 (gene 24598) (P29476 whole entry, looked up): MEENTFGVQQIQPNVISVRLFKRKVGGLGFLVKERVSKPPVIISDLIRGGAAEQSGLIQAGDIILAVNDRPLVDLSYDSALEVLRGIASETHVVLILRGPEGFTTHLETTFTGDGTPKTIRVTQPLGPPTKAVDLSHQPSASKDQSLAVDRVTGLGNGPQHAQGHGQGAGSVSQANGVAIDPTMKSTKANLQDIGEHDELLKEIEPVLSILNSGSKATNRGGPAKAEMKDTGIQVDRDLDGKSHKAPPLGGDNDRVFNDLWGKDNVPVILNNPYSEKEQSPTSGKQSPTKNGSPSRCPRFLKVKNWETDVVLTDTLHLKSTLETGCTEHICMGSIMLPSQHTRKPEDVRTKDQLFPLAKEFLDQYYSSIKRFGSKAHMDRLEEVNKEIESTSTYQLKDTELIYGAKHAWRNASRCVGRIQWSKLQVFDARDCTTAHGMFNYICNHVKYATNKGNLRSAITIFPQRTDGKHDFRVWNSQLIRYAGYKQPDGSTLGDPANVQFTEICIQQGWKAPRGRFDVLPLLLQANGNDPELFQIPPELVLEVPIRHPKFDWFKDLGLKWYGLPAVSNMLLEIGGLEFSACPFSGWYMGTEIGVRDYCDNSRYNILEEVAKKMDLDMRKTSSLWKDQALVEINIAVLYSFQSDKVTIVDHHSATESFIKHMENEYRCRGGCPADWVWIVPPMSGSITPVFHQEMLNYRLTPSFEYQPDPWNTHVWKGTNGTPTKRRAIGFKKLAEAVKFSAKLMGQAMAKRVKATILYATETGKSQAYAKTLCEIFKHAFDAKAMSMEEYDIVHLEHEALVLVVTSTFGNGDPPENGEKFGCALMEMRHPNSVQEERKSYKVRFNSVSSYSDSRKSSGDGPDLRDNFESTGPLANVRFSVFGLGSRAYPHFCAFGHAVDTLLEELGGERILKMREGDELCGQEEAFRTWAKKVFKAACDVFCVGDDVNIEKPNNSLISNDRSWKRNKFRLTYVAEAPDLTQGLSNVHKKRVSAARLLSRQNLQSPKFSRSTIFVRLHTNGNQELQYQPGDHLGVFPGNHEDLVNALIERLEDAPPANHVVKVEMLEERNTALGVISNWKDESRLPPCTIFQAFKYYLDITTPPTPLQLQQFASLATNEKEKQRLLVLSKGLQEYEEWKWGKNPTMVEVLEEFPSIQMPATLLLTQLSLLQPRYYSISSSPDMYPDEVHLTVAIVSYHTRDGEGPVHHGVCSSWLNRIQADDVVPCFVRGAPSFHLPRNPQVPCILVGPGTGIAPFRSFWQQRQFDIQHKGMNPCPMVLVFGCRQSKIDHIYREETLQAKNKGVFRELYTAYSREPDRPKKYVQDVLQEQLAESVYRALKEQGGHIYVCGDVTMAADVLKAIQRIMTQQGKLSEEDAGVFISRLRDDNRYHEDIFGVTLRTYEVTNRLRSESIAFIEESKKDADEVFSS
Sequence of human Vascular Endothelial Growth Factor Receptor 1 (VEGFR1), FLT1 (gene 2321) (P17948 whole entry, looked up): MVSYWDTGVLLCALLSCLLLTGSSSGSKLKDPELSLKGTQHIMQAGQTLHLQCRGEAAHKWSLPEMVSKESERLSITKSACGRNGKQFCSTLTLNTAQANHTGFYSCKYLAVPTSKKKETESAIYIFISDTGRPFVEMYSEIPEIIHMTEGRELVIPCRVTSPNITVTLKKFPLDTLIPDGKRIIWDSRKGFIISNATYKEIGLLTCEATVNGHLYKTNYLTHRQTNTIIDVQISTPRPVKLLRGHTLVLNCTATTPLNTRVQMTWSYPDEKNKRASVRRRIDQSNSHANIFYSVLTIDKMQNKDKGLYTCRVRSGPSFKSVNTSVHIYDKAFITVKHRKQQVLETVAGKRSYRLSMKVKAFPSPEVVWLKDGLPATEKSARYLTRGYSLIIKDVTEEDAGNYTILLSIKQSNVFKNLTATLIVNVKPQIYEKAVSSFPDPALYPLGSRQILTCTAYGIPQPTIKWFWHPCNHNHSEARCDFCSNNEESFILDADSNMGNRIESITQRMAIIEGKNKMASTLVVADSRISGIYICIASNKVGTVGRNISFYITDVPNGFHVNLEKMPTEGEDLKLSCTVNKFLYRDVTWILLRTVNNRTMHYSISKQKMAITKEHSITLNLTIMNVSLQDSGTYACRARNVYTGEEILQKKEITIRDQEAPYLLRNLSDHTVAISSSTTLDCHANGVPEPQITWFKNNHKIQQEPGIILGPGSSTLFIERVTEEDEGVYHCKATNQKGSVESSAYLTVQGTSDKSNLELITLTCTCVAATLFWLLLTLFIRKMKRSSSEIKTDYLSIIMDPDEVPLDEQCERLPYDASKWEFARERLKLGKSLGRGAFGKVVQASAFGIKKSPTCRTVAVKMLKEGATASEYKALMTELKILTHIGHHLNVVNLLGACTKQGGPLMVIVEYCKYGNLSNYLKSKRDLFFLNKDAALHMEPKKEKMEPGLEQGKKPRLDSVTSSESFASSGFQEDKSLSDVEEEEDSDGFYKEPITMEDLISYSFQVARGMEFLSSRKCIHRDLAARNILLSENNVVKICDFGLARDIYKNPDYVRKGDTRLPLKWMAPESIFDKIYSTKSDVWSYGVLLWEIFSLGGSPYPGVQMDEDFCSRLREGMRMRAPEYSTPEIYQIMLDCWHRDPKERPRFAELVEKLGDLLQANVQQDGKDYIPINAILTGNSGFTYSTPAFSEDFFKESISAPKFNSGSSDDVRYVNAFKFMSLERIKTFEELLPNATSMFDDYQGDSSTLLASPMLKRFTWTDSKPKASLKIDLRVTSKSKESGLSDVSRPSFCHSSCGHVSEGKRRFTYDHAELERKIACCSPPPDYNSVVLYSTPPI
Sequence of human Matrix Metalloproteinase-2 (MMP2), MMP2 (gene 4313) (P08253 whole entry, looked up): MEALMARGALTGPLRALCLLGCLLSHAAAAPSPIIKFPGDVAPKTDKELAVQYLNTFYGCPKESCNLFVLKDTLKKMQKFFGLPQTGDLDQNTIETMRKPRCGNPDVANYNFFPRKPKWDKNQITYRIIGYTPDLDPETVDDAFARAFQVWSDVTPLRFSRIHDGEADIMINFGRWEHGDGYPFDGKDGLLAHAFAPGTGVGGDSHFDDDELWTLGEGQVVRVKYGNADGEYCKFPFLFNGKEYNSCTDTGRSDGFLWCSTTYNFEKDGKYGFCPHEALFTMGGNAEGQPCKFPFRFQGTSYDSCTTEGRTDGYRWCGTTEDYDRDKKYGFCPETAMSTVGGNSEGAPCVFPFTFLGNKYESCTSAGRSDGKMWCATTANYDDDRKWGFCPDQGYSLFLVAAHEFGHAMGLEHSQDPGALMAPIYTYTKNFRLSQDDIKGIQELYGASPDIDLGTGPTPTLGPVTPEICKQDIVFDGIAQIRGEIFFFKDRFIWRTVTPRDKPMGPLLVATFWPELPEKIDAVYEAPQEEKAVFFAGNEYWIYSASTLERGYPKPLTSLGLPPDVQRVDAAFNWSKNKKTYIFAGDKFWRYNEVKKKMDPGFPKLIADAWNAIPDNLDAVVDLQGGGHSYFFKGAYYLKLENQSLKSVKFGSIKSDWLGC

Structure (SMILES): Nc1ccc(C(=O)O)cc1
- outcome [1]: inactive

Structure (SMILES): CCN1CN(CC)CN(CC)C1
- outcome [2]: inactive
- outcome [3]: inactive

Structure (SMILES): Nc1cccc(N)n1
- outcome [4]: inactive

Structure (SMILES): C=C(C)C1CC=C(C)CC1 (configuration not stated)
- AC50 [3]: 19.3 µM (active)

Structure (SMILES): Cc1ccc([N+](=O)[O-])cc1N
- AC50 [5]: 7.96 µM (active)

Structure (SMILES): CN1CCN(C)CC1
- outcome [6]: inactive
